The values below come from PubChem BioAssay (NCI).

The panel holds about 79,000 compounds, 15% with a hit somewhere; the sample as a whole holds those more often. Values without a mark were called inactive. Calls of active or inactive are those of the source. No stated cut-off is given here; in the data, active means growth inhibition above about 70%; inactive means the rest.

The nature of assay [1]: NCI Yeast Anticancer Drug Screen. Data for the rad50 strain (AID 155).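 Further: 0% = growth of vehicle-only cultures of the same strain.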 To be noted: S. cerevisiae rad50 strain growth inhibition; at 50.0 µM; stronger effect = higher value. A digest of the protocol: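 Yeast carrying a defined DNA repair defect were exposed to test compounds, and growth was compared with vehicle-treated controls to give percent inhibition.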
The nature of assay [2]: NCI Yeast Anticancer Drug Screen. Data for the mec2-1 strain (AID 157). To be noted: S. cerevisiae mec2-1 strain, at 50.0 µM, stronger effect = higher value. Put shortly: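 Mutant yeast (mec2-1) grown with compound; growth inhibition relative to vehicle control reported.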
A short description of assay [3]: NCI Yeast Anticancer Drug Screen. Data for the sgs1 mgt1 strain (AID 161).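 Further: 0% = growth of cultures given vehicle only.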 To be noted: S. cerevisiae sgs1 mgt1 strain, at 50.0 µM, stronger effect = higher value. Put shortly: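 This yeast growth screen uses a strain with defined DNA-repair lesions; compound-treated growth is compared with vehicle-treated growth.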
The nature of assay [4]: NCI Yeast Anticancer Drug Screen. Data for the cln2 rad14 strain (AID 165).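 Further: 0% = growth equal to vehicle treated cultures.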 To be noted: S. cerevisiae cln2 rad14 strain, at 50.0 µM, stronger effect = higher value. A digest of the protocol: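 Readout is yeast growth inhibition versus vehicle-treated controls, using a strain with cln2 and rad14 alterations exposed to compound.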
Assay [5] is described as follows: NCI Yeast Anticancer Drug Screen. Data for the bub3 strain (AID 167). To be noted: S. cerevisiae bub3 mutant strain, at 50.0 µM, stronger effect = higher value. Put shortly: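 Compounds were applied to a genetically altered yeast strain carrying a cell-cycle control defect. Growth inhibition was scored against vehicle-treated controls.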
A short description of assay [6]: NCI Yeast Anticancer Drug Screen. Data for the mlh1 rad18 strain (AID 175). To be noted: S. cerevisiae mlh1 rad18 strain growth inhibition; at 50.0 µM; stronger effect = higher value. Put shortly:
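Genetically defined yeast (DNA repair-deficient) exposed to compounds; growth inhibition determined relative to vehicle.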

For the compound `c1ccc2[nH]c(N=Nc3cccc4c(N=Nc5cc6ccccc6[nH]5)cccc34)cc2c1`, the growth inhibition in assay [1] is 5.1%; in assay [2], -11.4%; in assay [3], -13.7%; in assay [4], 18.1%; in assay [5], -2.6%; in assay [6] it was 8.65%.
For `Nc1cccc(NC(=O)c2cccc(N)c2)c1`, the growth inhibition in assay [1] is 9.8%; in assay [2] it was -4.75%; in assay [3] it was 2.2%; in assay [4], 10.4%; in assay [5], 11.4%; in assay [6], 18.1%.
In the case of `COc1cccc(C2CC(C)(N3CCCC3)Oc3cc4c(cc32)OCO4)c1O` (stereo unspecified), the growth inhibition is 7.5% in assay [1]; 13.9% in assay [2]; 10% in assay [3]; 13.8% in assay [4]; 28.6% in assay [5]; -10.2% in assay [6].
In the case of `CC(C)(C)OC(=O)c1ccc(NCc2cc(O)ccc2O)cc1`, the growth inhibition in assay [1] was 87.4% (active); in assay [2], 89% (active); in assay [3], 90.8% (active); in assay [4], 90.3% (active); in assay [5] it was 88.5% (active); in assay [6], 87.1% (active).
Regarding `CCn1c(O)c(C=Nc2ccccc2)s/c1=N/Nc1nc(C)cs1`, the growth inhibition is -45.3% in assay [1]; -55.2% in assay [2]; -25% in assay [3]; -14.1% in assay [4]; -26.7% in assay [5]; -27.5% in assay [6].
For `O=[N+]([O-])c1ccc(CS(=O)(=O)c2cccs2)o1`, the growth inhibition in assay [1] was 39%; in assay [2] it was 12.8%; in assay [3], 19.1%; in assay [4] it was -6.25%; in assay [5], 19.5%; in assay [6] it was 16.6%.
As to `O=c1cc(-c2ccc(O)cc2)oc2cc(O)cc(O)c12`, the growth inhibition in assay [1] is 5.85%; in assay [2], -5.65%; in assay [3], -8.45%; in assay [4], -43.5%; in assay [5] it was -20.9%; in assay [6], -14.9%.
In the case of `CCC1(C2C=COC=C2)NC(=O)NC1=O` (stereo unspecified), the growth inhibition in assay [1] was -14.1%; in assay [2], 3.8%; in assay [3] it was -8.35%; in assay [4], 6.45%; in assay [5], -4.75%; in assay [6], -2%.
With `CCN(CC)CCOC(=O)c1c(C)cc(C)cc1C`, the growth inhibition in assay [1] was -6.3%; in assay [2], -9.4%; in assay [3], 4.9%; in assay [4], -41.5%; in assay [5] it was -15.6%; in assay [6], -7.9%.
In the case of `Nc1ccccc1SC1CC(=O)N(c2ccc(I)cc2)C1=O` (stereo unspecified), the growth inhibition in assay [1] is -6.8%; in assay [2], -15.7%; in assay [3] it was -7.5%; in assay [4], 13.8%; in assay [5] it was 9.55%; in assay [6], 2.35%.
In the case of `O=C1CCCCCCCCCCC1Cc1cc(O)c(CC2CCCCCCCCCCC2=O)cc1O` (stereo unspecified), the growth inhibition in assay [1] is -1.2%; in assay [2], 3%; in assay [3], -5.95%; in assay [4], -12.9%; in assay [5] it was -5.8%; in assay [6], -12.8%.
`COC(=O)c1c2c(cc3c1CC1(Cc4cc5c(cc4C1=O)CCC5)C3)CCC2` (stereo unspecified): the growth inhibition was -23.4% in assay [1]; -37% in assay [2]; -2.4% in assay [3]; 0.45% in assay [4]; 10.8% in assay [5]; 3.3% in assay [6].
Regarding `CCCOC(=O)c1ccc(Cl)c(Cl)c1`, the growth inhibition in assay [1] was 10.6%; in assay [2] it was 7.85%; in assay [3] it was 2.5%; in assay [4], -58.2%; in assay [5] it was -6.15%; in assay [6], 5.9%.
With `O=C(NC(=O)c1ccc(F)c(Cl)c1)NC1CC1`, the growth inhibition in assay [1] was 6.3%; in assay [2], -1.15%; in assay [3] it was 12%; in assay [4], 14.2%; in assay [5], 9.25%; in assay [6], 5.3%.
Take `COC(=O)c1ccccc1NC(=O)Nc1ccccc1`: the growth inhibition in assay [1] is 3.1%; in assay [2], 9.35%; in assay [3], 3.25%; in assay [4] it was -14.9%; in assay [5], 4.25%; in assay [6], 8.35%.
On to `CSC1C(OC(=O)c2ccccc2)C(COC(=O)c2ccccc2)OC1n1cnc2ncnc(NC(=O)c3ccccc3)c21` (stereo unspecified), for which the growth inhibition is 45.4% in assay [1]; 20.4% in assay [2]; 34.6% in assay [3]; 29.4% in assay [4]; 6.45% in assay [5]; 38.8% in assay [6].
Consider `CCOC(=O)C1(C)CCCCC1=O` (stereo unspecified), for which the growth inhibition in assay [1] is 7.45%; in assay [2], -6.55%; in assay [3] it was 3.2%; in assay [4], 7.95%; in assay [5] it was 5.9%; in assay [6], 2.95%.
Turning to `CCOC(=O)n1oc2ccc(Br)cc2c1=O`, the growth inhibition in assay [1] is 53.3%; in assay [2], 58%; in assay [3] it was 76.2% (active); in assay [4] it was 45%; in assay [5] it was 61.6%; in assay [6], 64.5%.
Take `COc1ccc(-c2c(C(=O)O)cc(O)c3cc(OC)c(OC)cc23)cc1OC`: the growth inhibition in assay [1] is 6.4%; in assay [2], -2.9%; in assay [3] it was 5%; in assay [4] it was 26.4%; in assay [5], 3.3%; in assay [6], -0.75%.
For the compound `CCOC(=O)c1c(-c2ccccc2)nn(CC(N)=O)c1CO`, the growth inhibition in assay [1] is -15.9%; in assay [2] it was -5.15%; in assay [3], 10.4%; in assay [4], 23.1%; in assay [5] it was 18.2%; in assay [6] it was -10.7%.
Turning to `CSCNC(=S)Nc1ccc(Cl)c(Cl)c1`, the growth inhibition was 59.2% in assay [1]; 45% in assay [2]; 35% in assay [3]; 23.4% in assay [4]; 53% in assay [5]; 61.3% in assay [6].
